Screening results (PubChem)
CYP2C9 inh: blockers of cytochrome P450 2C9 activity – biochemical, luminescence, ADME assay, primary screen | hit rate 20% among 96,000 | inhibition, % at 5 µM | CYP2C9 Supersomes, luciferin-H conversion;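 active = blocking of liver enzyme CYP2C9 beyond about 50% at 5 µM, limit read from the data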
Target sequence (P11712 whole entry, looked up): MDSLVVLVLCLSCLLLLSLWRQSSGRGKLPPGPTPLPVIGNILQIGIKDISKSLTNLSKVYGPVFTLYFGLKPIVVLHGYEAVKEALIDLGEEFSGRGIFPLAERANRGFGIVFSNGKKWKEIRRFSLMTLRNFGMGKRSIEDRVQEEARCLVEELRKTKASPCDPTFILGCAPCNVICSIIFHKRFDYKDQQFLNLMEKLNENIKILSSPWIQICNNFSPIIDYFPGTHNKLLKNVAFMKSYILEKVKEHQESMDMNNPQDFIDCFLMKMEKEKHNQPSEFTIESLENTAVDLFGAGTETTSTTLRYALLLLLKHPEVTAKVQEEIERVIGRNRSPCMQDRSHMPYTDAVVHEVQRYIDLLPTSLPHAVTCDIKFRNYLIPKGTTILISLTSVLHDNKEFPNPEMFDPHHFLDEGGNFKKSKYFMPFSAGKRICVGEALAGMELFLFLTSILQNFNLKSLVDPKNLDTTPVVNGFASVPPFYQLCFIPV
CYP2C9 act: human CYP2C9 activators, primary screen, biochemical, luminescence | Cytochrome P450 2C9 (Homo sapiens), P11712 | recombinant CYP2C9, luciferin-H conversion; stronger effect = higher value; factor 1 = untreated enzyme, 0 = blocked | activation factor at 5 µM | hit rate 1.4% among 96,000 | AID 1024, 2008;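 active = activation factor of 2 or more for CYP2C9 at a 5 µM dose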;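 also: 0 = sulfaphenazole-blocked wells and 1 = vehicle-only wells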
CYP2C19 inhib: blockers of cytochrome P450 2C19 activity – biochemical, luminescence, ADME assay, primary screen | P33261 | hit rate 21% among 96,000 | inhibition, % at 5 µM | CYP2C19 Supersomes, luciferin-H EGE luminescence, 30 min;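 active = CYP2C19 inhibition above a set limit at 5 µM in the primary screen, cut at about 50% in these data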;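 also: plate controls were negative control wells for no effect and 2.5 mM tranylcypromine positive control for full effect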
PLK1 PBD inh: Plk1 polo box domain binding inhibitors, primary screen, biochemical, fluorescence polarization. Serine/threonine-protein kinase PLK1 (Homo sapiens), P53350. Plk1 PBD phosphopeptide binding. inhibition, %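 (tested at about 20 µM)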. hit rate 0.13% among 97,000. AID 693, 2007; in the data active = inhibition above about 34%, passing the limit was not always enough
CYP2C19 act: human CYP2C19 activators, primary screen, biochemical, luminescence. recombinant CYP2C19, luciferin-H EGE luminescence; stronger effect = higher value; 0 = fully inhibited enzyme, 1 = untreated enzyme. activation factor at 5 µM. 96,000 tested, under 10 active;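 active = activation factor of at least 2 at 5 µM in the primary screen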;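 also: 0 = wells with 2.5 mM tranylcypromine and 1 = vehicle-only wells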
PLK1 inh: human PLK1 kinase inhibitors, primary screen, biochemical, TR-FRET. recombinant PLK1 kinase, TR-FRET peptide phosphorylation. Serine/threonine-protein kinase PLK1 (Homo sapiens), P53350. hit rate 0.53% among 97,000. inhibition, % at 10 µM;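 active = inhibition of 50% or more in the single-concentration screen; inactive = inhibition below 50%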;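 also: 0% = DMSO max control and 100% = H-89 dihydrochloride min control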
The depositor's hits bear a star; x = no result given. A selection: hits, their analogues and other compounds. The true share with any hit is near 28%.

SMILES	CYP2C9 inh	CYP2C9 act	CYP2C19 inhib	PLK1 PBD inh	CYP2C19 act	PLK1 inh
CCOC(=O)C1=C(C)NC(=O)NC1c1ccc(N(C)C)cc1 (centres undefined)	-11	1.1	-4	-1	1	-13
N#Cc1ccc(CSc2nnc(Nc3ccccc3)s2)cc1	-9	1.1	-9	8	1.1	-24
O=C(/C=C/c1ccc(Cl)cc1)N1CCN(c2ccc(Cl)cc2[N+](=O)[O-])CC1	44	0.6	54*	1	0.5	-4
COc1ccc(NC(=O)c2ccc(-n3cccn3)nc2)cc1	42	0.6	10	-11	0.9	-6
Cc1nnsc1C(=O)NNS(=O)(=O)c1ccccc1	4	1	-13	-24	1.1	-12
Cc1ccc(-c2noc(CN3CCC(C(N)=O)CC3)n2)cc1	-12	1.1	3	-10	1	-2
CCOC(=O)CSc1nc(N)c(C(=O)Nc2ccc(N(C)C)cc2)s1	47	0.5	65*	-26	0.3	-8
Cc1cccc(-n2c(N)cc(=O)nc2SCC(=O)Nc2nnc(C)s2)c1	1	1	-39	8	1.4	-6
CCOC(=O)c1nnn(-c2nc(OC)nc(N3CCCC3)n2)c1-c1ccccc1	53*	0.5	68*	-21	0.3	-7
Cc1nn(Cc2ccc(Cl)cc2)c2sc(C(=O)OCC(N)=O)cc12	76*	0.2	13	-1	0.9	-2
Cc1cc(C)cc(NC(=O)C2CCN(S(=O)(=O)c3c(C)n[nH]c3C)CC2)c1	-72	1.7	22	23	0.8	-1
CCOC(=O)C1=C(N)OC2=C(C(=O)CCC2)C1c1cccnc1 (centres undefined)	7	0.9	22	x	0.8	x
Cc1ccccc1NC(NC(=O)c1cccs1)C(Cl)(Cl)Cl (centres undefined)	96*	0	99*	11	0	-4
COc1ccccc1NC(=O)CCC(=O)Nc1ccccc1OC	-210	3.1*	7	23	0.9	-9
COC(=O)C1=C(C)NC(C)=C(C(=O)OC)C1C1CC=CCC1 (centres undefined)	x	x	x	-10	x	-9
COc1ccc(OCC(O)CN2CCCCCC2)cc1 (centres undefined)	x	x	x	-9	x	-6
CCc1c(C)nc2[nH]nc(NC(=O)C(F)(F)F)n2c1=O	10	0.9	3	0	1	-5
O=C(/C(=C/c1ccc(Cl)cc1)c1nc2ccccc2[nH]1)c1cccs1	99*	0	76*	-16	0.2	-8
Cc1nn(C)c(C)c1/C=N/N=C1\CCC2C3CCc4cc(O)ccc4C3CCC12C (centres undefined)	29	0.7	43	-10	0.6	-10
CCOC(=O)C1CCN(c2c(NCc3ccc(C(=O)NC(C)CC)cc3)c(=O)c2=O)CC1 (centres undefined)	59*	0.4	12	-8	0.9	-6
Cc1nn(C)cc1C=NCCOCc1ccccc1	-8	1.1	-6	0	1.1	-8
Cc1ccc2cc(CN(Cc3nnnn3C3CCCC3)C3CCCCC3)c(=O)[nH]c2c1C	-9	1.1	1	x	1	x
C=CCn1c(Cc2csc(N)n2)nnc1SCC(=O)OCC	-8	1.1	40	11	0.6	-9
COc1ccc(N(CC(=O)NCc2cccs2)S(=O)(=O)c2c(C)n[nH]c2C)cc1	32	0.7	73*	-16	0.3	-11
N=c1c2c(-c3ccccc3)c(-c3ccccc3)oc2ncn1CCN1CCOCC1	42	0.6	40	32	0.6	-9
O=C(CSc1nnc(-c2ccncc2)n1Cc1ccco1)OC1CCCCC1	92*	0.1	98*	15	0	-13
COc1cc(NC(=O)Cc2cccs2)ccc1-n1cnnn1	4	1	53*	-10	0.5	-6
COc1ccccc1CC(=O)Nc1ccc(-c2nnc(-c3ccco3)o2)cc1	23	0.8	23	0	0.8	-12
CC(C)(C)c1ccc(-c2nnc3sc(-c4ccncc4)nn23)cc1	53*	0.5	58*	-21	0.4	-1
